# Compound activity from PubChem BioAssay.
# TROY signal inh: inhibitors of TROY-dependent NF-kB signaling; inhibition, % at 10 µM; actives 0.98% (n = 360,000); AID 1347056; Q293 LMP1-TROYcd NF-kB luciferase reporter, 4 h;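 active = compounds whose plate-normalised and pattern-corrected inhibition of the luciferase reporter signal at the single screening dose is 50% or more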
# CF NFkB block: blocks PAF-induced NF-kB reporter in cystic fibrosis cells; inhibition, % at 5 µM; KKLEB NF-kB-GFP reporter, GFP fluorescence overnight; actives 0.86% (n = 360,000); AID 588850;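 active = at least 50% inhibition at 5 µM, scaled per plate between neutral and stimulator controls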;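 also: PAF is a Pseudomonas aeruginosa culture filtrate used as stimulus; plate controls were PAF-stimulated DMSO wells for no effect and unstimulated DMSO wells for full effect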
# TWEAK-Fn14 inh: blocks TWEAK-Fn14 interaction in a reporter cell assay; TWEAK-stimulated Fn14 reporter cells, luciferase luminescence, 8 h; actives 2% (n = 360,000); AID 1159606; inhibition, % at 10 µM; in the data active = inhibition above about 50%
# KKLEB cytotox: CF airway cell cytotoxicity counter-screen | KKLEB CF airway cells viability, ATPlite luminescence, overnight; hits give low values; cells stimulated with P. aeruginosa culture filtrate | activity change (cytotoxicity), % at 5 µM | actives 0.36% (n = 360,000) | AID 602141;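 active = corrected activity change at or below -50% at 5 µM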
# Peg3 promoter: inhibitors of Peg3 promoter; HeLa PEG-Prom luciferase reporter, luminescence, overnight; inhibition, % at 20 µM; actives 1.7% (n = 360,000);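 active = inhibition of at least 50% at 20 µM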
# HIF-2a inh: blocks HIF-2a reporter activity; 786-0 RCC cells HIF-2a reporter, luciferase luminescence, overnight; AID 624352; actives 0.72% (n = 360,000); inhibition, % at 18.8 µM;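 active = inhibition of the luminescence signal of 40% or more relative to plate controls, in a single-dose primary screen at 18.75 µM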
# * hit, by the source's call; x = not tested or not shown. Rows were chosen to be rich in hits. Some 4% of all compounds tested hit in one or more screens of this group.
SMILES,TROY signal inh,CF NFkB block,TWEAK-Fn14 inh,KKLEB cytotox,Peg3 promoter,HIF-2a inh
O=C(NCCOc1ccc(F)cc1)C1CCC(=O)N(CCCN2CCCC2=O)C1 (centres undefined),5,13,-6,-4,-11,6
CCN1CCN(c2ccc(NC(=O)c3ccc(Br)o3)cc2)CC1,-12,20,-9,-8,-170,-210
CN1CCN(c2ccc(NC(=O)c3ccc4ccccc4c3)cc2)CC1,65*,10,78*,-18,-90,3
CCC(C)NC(=O)N[C@@H](Cc1ccccc1)C(=O)O (some centres undefined),18,13,-13,-85*,2,11
CC1CCN(c2c(NCC3CCC(C(=O)N4CCCCC4)CC3)c(=O)c2=O)CC1 (centres undefined),-2,-3,-12,-4,9,13
O=C(N/N=C\c1ccc2c(c1)OCO2)c1cncc(Br)c1,-16,10,58*,-5,-23,-57
O=C(CSc1nnc(-c2ccccc2O)n1-c1ccccc1)Nc1cccc(C(=O)O)c1,-7,20,-1,-1,19,24
CN1CCN(c2ccc3sc(-n4ccc5ccccc54)nc3c2)CC1,80*,6,65*,-49,9,-25
COc1ccc(Cn2c(=O)oc3ccccc32)cc1OC,13,7,7,-4,9,12
Cc1cccn2c(=O)c3cc(C(=O)N4c5ccccc5CC4C)n(C)c3nc12 (centres undefined),24,28,39,-12,15,6
C=CCN(CC=C)C(=S)NC(=O)/C=C/c1ccc(C)cc1,6,-3,63*,3,-9,5
COc1cc(C(=O)O/N=C(\N)c2cccc([N+](=O)[O-])c2)cc(OC)c1OC,-1,-9,62*,-8,-11,-27
Cc1cc(C)c(C(=O)COc2cccnc2[N+](=O)[O-])cc1C,22,19,10,-2,31,-8
Nc1nnc(N)c2ccccc12,0,-18,7,12,1,14
Cc1cc(/C=C2\SC(=S)N(C)C2=O)c(C)n1-c1cccc(O)c1,10,21,92*,-14,28,-77
COc1ccc(CNC(=O)c2ccc(-c3ccccc3)cc2)cc1,-52,5,-39,2,-216,-185
CCOc1ccc(CCN2C(=S)N([C@@H](CC(C)C)CN3CCCC3CN3C(=S)NC[C@@H]3Cc3ccc(O)cc3)C[C@@H]2Cc2ccc(O)cc2)cc1 (some centres undefined),11,40,47,-7,87*,-48
CCn1c(Cc2ccc(OC)cc2)nnc1SCC(=O)NC1CCCCC1,-3,15,0,6,13,4
CC(=O)c1sc(NC(=O)C2(F)C(F)(F)C(F)(F)C(F)(F)C(F)(F)C2(F)F)nc1C,62*,65*,65*,-52*,39,-26
CCCN(CCC)S(=O)(=O)c1ccc(N2CCCC2=O)c([N+](=O)[O-])c1,-5,7,-18,-3,17,20
S=C(NCCc1ccccc1)N/N=C/c1cccc(Cl)c1Cl,-45,5,-27,-22,-62,-59
N/C(=N\OC(=O)c1ccccc1Cl)c1ccccc1,13,8,43,-7,-193,-249
O=C(CSc1ncnc2scc(-c3ccc(Cl)cc3)c12)NCc1ccc2c(c1)OCO2,-2,-7,86*,-4,27,27
c1cc2[nH]c3ccncc3c2cn1,1,12,10,-4,15,6
COc1ccc(OCc2cc(C(=O)N(C)C3CCOC3)no2)c(Cl)c1 (centres undefined),-58,16,-18,-15,28,-88
SMILES,TROY signal inh,CF NFkB block,TWEAK-Fn14 inh,KKLEB cytotox,Peg3 promoter,HIF-2a inh
COc1cccc(NC(=O)c2ccc(-c3ccc([N+](=O)[O-])cc3)o2)c1,-65,-22,-9,3,-119,-210
COC(=O)C1(C(=O)OC)C2C(=O)C3C(C21)C3(C(=O)OC(C)(C)C)C(=O)OC(C)(C)C (centres undefined),-6,-6,5,3,0,-1
Cc1ccccc1NC(=S)NNC(=O)c1csc2c1CCC(C)C2 (centres undefined),80*,14,87*,1,1,-7
O=[N+]([O-])c1cccc(C=NNc2ccc3ccccc3n2)c1O,75*,-11,97*,-16,18,-70
Cc1ccc(S(=O)(=O)c2c(C)nn(C(C)(C)C)c2OC(=O)c2ccc(Br)o2)cc1,44,13,22,2,70*,-4
Cc1cc(C(=O)COC(=O)C23CC4CC(CC(O)(C4)C2)C3)c(C)n1-c1c(C)n(C)n(-c2ccccc2)c1=O,1,-13,-20,5,6,11
CCc1ccc([C@@H]2CC=C(C(=O)O)[C@H](c3ccc(C(C)(C)C)cc3)N2S(=O)(=O)c2ccc(C)cc2)cc1,84*,42,84*,4,-1,14
CCn1c(O)c(/C=C2\C=Nc3ccccc32)sc1=O,-66,-45,-25,-4,-314,-225
COc1ccc(/C=N/OCC(=O)NC(c2ccccc2)c2ccccc2)cc1OC,25,9,52*,0,-8,12
COc1ccccc1N(C(C)=O)C1=C(Cl)C(=O)c2ccccc2C1=O,-16,51*,24,-44,100*,88*
O=C(CN1C(=O)/C(=C/c2ccccc2)SC1=S)N1CCN(CCc2ccccn2)CC1,-10,8,-12,0,74*,30
Cc1ccc(S(=O)(=O)ON2C(=O)c3cccc4cccc(c34)C2=O)cc1,24,-11,-1,4,13,-1
S=C(c1cn(CCOc2ccccc2)c2ccccc12)N1CCCC1,-38,10,-14,-8,10,-12
CCCCc1ccc(-c2csc(/C(C#N)=C\c3ccc(C)o3)n2)cc1,-47,-4,-5,-6,-18,-45
Cc1ccccc1C(=O)NC1CCN(C(=O)NC2CCCCC2)CC1,3,1,53*,-6,-4,9
Cc1cc(NC(=O)COC(=O)C2CCN(S(=O)(=O)c3c(Cl)cccc3Cl)CC2)no1,x,-17,92*,-4,13,14
Cc1ccccc1NC(=O)CSc1nc2ncc(Cl)cc2[nH]1,-14,18,-8,-7,21,-15
CCC(=O)Nc1nc(C)c(-c2csc(Nc3cccc(C(=O)O)c3)n2)s1,-23,4,2,10,-39,-14
CCn1c(/C=C/c2ccccc2)nc2ccccc21,-37,-11,27,-53*,-137,-175
CC1Cc2ccccc2N1S(=O)(=O)c1cccc(C(=O)N2CCCCC2)c1 (centres undefined),1,-4,8,-10,5,8
CCOC(=O)CCc1c(C)nc2ncnn2c1C,9,-5,-3,9,0,6
